An excerpt weighted towards active compounds, which were near 3.1% of everything screened.
Beta cell apopt: blocks beta cell apoptosis; INS-1E cytokine-induced death, ATP luminescence, 48 h; percent of positive-control rescue, neutral wells zero; protection from apoptosis, % (test concentration not listed); 300,000 tested, 0.8% active;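 active = Every replicate reaches about 75%, or at least half do and their mean reaches it too, limit read from the data; inconclusive = At least half of replicates reach the limit but their mean does not; inactive = Under half of replicates reach the limit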;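 also: 0% = cytokine-treated negative control wells and 100% = positive control rescue; higher means more ATP so stronger rescue from cytokine killing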
SKKanGAS inh: inhibitors of SKKanGAS S. pyogenes growth in kanamycin (SK-promoter or general growth effect); BacTiter-Glo, 6 h; inhibition, % at 7.5 µM; 300,000 tested, 1.3% active;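 active = mean replicate score, as percent of positive control median, at least 50; inconclusive = mean below 50 but one replicate at or above 50; inactive = mean and every replicate below 50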;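 also: strain carries kanamycin resistance gene driven by streptokinase promoter and grows in 40 µg/ml kanamycin; loss of luminescence reflects streptokinase promoter inhibition or plain growth inhibition; 0% = median of DMSO wells and 100% = positive control at its reference dose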
PP5 inh: PP5 (human) phosphatase inhibition; P53041; purified PP5c, OMFP substrate fluorescence; inhibition, % at 6.7 µM; 320,000 tested, 0.18% active; AID 1987;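 active = inhibition above the campaign's mean inhibition across all tested compounds plus 3 SD, cut at about 9.5% in these data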;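 also: 0% = DMSO only and 100% = 100 µM cantharidin control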
CSC inhib: cancer stem cell inhibition; cancer stem cell-like cells viability, luminescence; inhibition, % at 7.5 µM; 300,000 tested, 1.1% active; AID 2717; in the data active = inhibition above about 75%; inconclusive = no clear call, values can overlap the other calls; tested in HMLE shEcad cells
PP1 counter: counter-screen for PP5 inhibitors: inhibitors of human PP1-alpha; purified PP1alpha, OMFP fluorescence; inhibition, % at 6.7 µM; 320,000 tested, 0.9% active; AID 2235;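 active = inhibition above the mean inhibition of all tested compounds plus 3 SD, computed separately for each screening campaign, cut at about 15% in these data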
Target sequence (P62136 whole entry, looked up): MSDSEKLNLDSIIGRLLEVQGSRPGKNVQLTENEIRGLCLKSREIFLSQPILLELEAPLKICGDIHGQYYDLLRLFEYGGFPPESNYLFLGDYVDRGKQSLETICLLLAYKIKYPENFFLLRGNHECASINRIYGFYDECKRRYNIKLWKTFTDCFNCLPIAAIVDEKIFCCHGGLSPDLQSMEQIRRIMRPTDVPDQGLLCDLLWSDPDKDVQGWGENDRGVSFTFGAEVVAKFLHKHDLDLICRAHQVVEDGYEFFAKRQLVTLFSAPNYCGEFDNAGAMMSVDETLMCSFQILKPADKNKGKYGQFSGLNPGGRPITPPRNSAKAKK
* marks the source's active call; other numbers are inactive results; ? = inconclusive; · = no result shown.

SMILES	Beta cell apopt	SKKanGAS inh	PP5 inh	CSC inhib	PP1 counter
CCSc1nnc(NC(=O)NC(CC)(C(F)(F)F)C(F)(F)F)s1	39	11	4	99*	9
CC(C)(C)c1ccc(OCC(=O)NNC(=S)NC(=O)c2ccccc2[N+](=O)[O-])c(Br)c1	-3	100*	5	27	3
O=C(NCc1ccccc1)C1=C[C@@H](c2csc3ccccc23)C[C@@H](OCc2ccc(CO)cc2)O1	123*	22	0	22	7
CCOc1ccc2nc(N3C(=O)CNC3=S)sc2c1	20	38	0	23	0
Cc1ccc(N=Nc2c(O)ccc3n[nH]nc23)cc1	99*	6	·	8	·
NC(=S)N/N=C/c1cccc(O)c1O	41	12	0	-6	0
O=C(/C(=C/c1ccc(Cl)cc1)c1nc2ccccc2[nH]1)c1cccs1	126*	0	5	93*	12
COc1ccc(C2=NS(=O)(=O)N(C)C(C(=O)Nc3ccc4c(c3)OCO4)=C2)cc1OC	3	0	2	-4	-1
COc1ccc(O)c(/C=N/Nc2nc(C)cc(-c3ccccc3)n2)c1	5	24	2	30	1
CC1CCN(S(=O)(=O)c2ccc(NC(=O)c3ccncc3)cc2)CC1	13	-2	0	-1	-3
COc1ccccc1Cc1nnc(NC(=O)C2CCN(C(=O)c3ccco3)CC2)s1	-1	-10	2	13	2
CC1CCCN(c2ccc(C(=O)Nc3ccc4c(c3)OCO4)cc2[N+](=O)[O-])C1 (stereo not given)	6	24	6	102*	4
Cc1sc2ncnc(NCC(O)c3ccccc3)c2c1C (stereo not given)	88*	11	0	-17	0
O=C(CCNC(=O)c1ccc(Br)cc1)Nc1ncccc1O	-3	3	1	-11	-2
O=C(CN(Cc1ccc(Cl)cc1)C(=O)c1csnn1)NCc1ccc(F)cc1	6	19	2	3	6
O=C1C=C(N2CCCCC2)c2ccccc2C1=O	117*	82*	5	97*	2
O=C1[C@@H]2Cc3c([nH]c4ccccc34)C(c3cccc(Br)c3)N2C(=O)CN1C1CCN(Cc2ccccc2)CC1 (stereo not given in full)	23	26	5	82*	9
COc1ccc(-c2c[n+](CC(=O)c3ccccc3)c3n2CCCCC3)cc1	12	8	1	13	-2
O=C(Cc1ccccc1)N/N=C/c1ccc(-c2ccc([N+](=O)[O-])cc2)o1	2	-10	1	0	5
CCCNCC1C(Oc2ccc(Cl)cc2Cl)C(=O)N1c1cccc(C)c1C (stereo not given)	44	6	4	81*	6
O=C(NC(NC(=S)Nc1ccccc1Cl)C(Cl)(Cl)Cl)c1cccc(Cl)c1 (stereo not given)	49	97*	5	111*	15
CC(=O)N1CCN(c2ccc(Oc3ccc([N+](=O)[O-])c(C(F)(F)F)c3)cc2)CC1	95*	-1	5	-4	2
Cc1cccc(N=Nc2c(C)nn(-c3ccccc3)c2N)c1C	-7	57*	5	50	1
Cc1nnc2n(-c3ccccc3)c(=O)c3c4c(sc3n12)COC(C(C)C)C4 (stereo not given)	-10	-1	2	-12	-1
O=C(N/N=C/c1c[nH]c2ccccc12)c1ccc(Cl)cc1	·	-3	-1	6	3
SMILES	Beta cell apopt	SKKanGAS inh	PP5 inh	CSC inhib	PP1 counter
Cc1ccc2[nH]c(C(=O)N/N=C/c3ccccc3C(=O)O)c(-c3ccccc3)c2c1	·	0	2	·	3
CC(C)CCNC(=O)COC(=O)c1cc(Br)c(Br)s1	3	-4	1	·	2
O=C(CN1CCCCC1)Nc1ccc(NC(=O)c2ccccc2Cl)cc1Cl	11	0	4	40	4
O=c1cc(Cl)[nH]c(=O)n1CCNc1ncc(C(F)(F)F)cc1Cl	8	19	0	13	2
Cn1cc(C(=O)c2ccc(Cl)cc2Cl)cc1C(=O)N/N=C(\N)COc1ccc(Cl)cc1	21	25	3	32	16*
CCCCNC(=O)c1cn(CC(C)C)c(=O)c2c1c1ccccc1n2C	5	54*	-4	-2	-8
CC(C)(C)c1cc(-c2csc(Nc3ccccc3)[n+]2Cc2ccc(C(=O)O)cc2)cc(C(C)(C)C)c1O	6	115*	0	60	2
O=C(N/N=C/c1c(O)ccc2ccccc12)c1cccnc1	96*	24	2	?	9
N=c1c2c(-c3ccccc3)c(-c3ccccc3)oc2ncn1CCCN1CCOCC1	·	4	1	7	-1
O=C(CCl)N(c1ccccc1)C1CCCCC1	107*	-6	-1	-16	-5
COc1cc(/C=C/C(=O)c2ccc3c(c2)OCO3)cc(Cl)c1O	-2	22	-6	113*	-7
COc1ccc(NS(=O)(=O)c2cc(-c3cnc(C4CC4)o3)ccc2C)cc1	17	-3	4	80*	2
Cc1ccc(N2C(=O)c3cccc4c([N+](=O)[O-])ccc(c34)C2=O)c2cccnc12	45	26	-1	64	-1
O=C(c1ccco1)N1CCCN(Cc2nc(Cc3ccccc3)no2)CC1	1	7	1	-7	-2
CCN(Cc1ccccc1)C(=O)CCS(=O)(=O)c1ccc2c(c1)CCN2C(C)=O	-6	-2	-2	-13	2
COc1cccc(N=Nc2c(N)[nH][nH]c2=O)c1	5	3	-1	-13	0
COC(=O)c1ccc(COC(=O)c2ccc(N(C)C)cc2)cc1	-4	-13	0	-2	-1
COc1ccc(NC(=O)c2cc3ccc(O)cc3o/c2=N\O)cc1	·	-4	6	75*	3
Cc1c(C(=O)Nc2nc3ccccc3[nH]2)oc2ccccc12	22	21	0	-7	-1
O=C(CCNc1ccc(F)cc1)c1ccco1	-4	0	-3	12	-2
CC1CCc2sc(C(=O)N=Nc3c(O)[nH]c4ccccc34)cc2C1 (stereo not given)	5	-10	1	-5	-1
CC(C)(C)c1ccc(C(=O)NNC(=S)NC(=O)c2cccnc2)cc1	62	100*	4	25	0
O=C(CN1c2ccccc2Sc2ccccc21)NNC(=O)Nc1cccc(Cl)c1	?	50*	2	82*	0
CCN(CC)c1ccc(/C=N/Nc2nc3ccccc3[nH]2)c(O)c1	122*	94*	4	101*	8
CCCc1nnc(NC(=O)c2nc(S(=O)(=O)Cc3ccc(C)cc3)ncc2Cl)s1	-18	2	-2	108*	-2
CN(C)c1ccc(/C=C/C=N/Nc2nc(N3CCOCC3)nc(N3CCOCC3)n2)cc1	4	6	-2	·	-2
